Source: PubChem
In the library only some 11% were active in any assay of this set; here they are far more common.
BAZ2B block = qHTS Assay for Inhibitors of BAZ2B; Bromodomain adjacent to zinc finger domain protein 2B (Homo sapiens), Q9UIF8; AlphaScreen BAZ2B-H3K14Ac peptide displacement; Potency, µM (titrated, usually from 114 µM), for inactives: top-dose activity change, negative = inhibition, actives largely listed as inhibitors; actives 4.4% (n = 360,000); also: % is scaled to controls: 0 for no effect and ±100 for the full control effect; nearly all actives have a fitted effect of over 60% in size
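AlphaScreen displacement: compounds (up to 110uM) incubated 30 min at room temperature with a preformed 50 nM BAZ2B/50 nM biotinylated H3K14Ac peptide complex in PBS pH 7.4 with Tween-20. Donor and acceptor beads at 10 ug/mL final added, 20 min light-protected before reading.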
JMJD2A Tudor inh = qHTS Assay for Inhibitors of JMJD2A-Tudor Domain | AlphaScreen JMJD2A-Tudor / H3K4me3 peptide binding | AID 504339, 2011 | Potency, µM (titrated, usually from 114 µM), inactives show top-dose activity change, negative = inhibition, most hits filed as inhibitors | actives 4.4% (n = 390,000); also: % is scaled to controls: 0 for no effect and ±100 for the full control effect; nearly all actives have a fitted effect of over 50% in size
PLK1 PBD inh = qHTS for Inhibitors of PLK1-PDB (polo-like kinase 1 - polo-box domain): Primary Screen; Serine/threonine-protein kinase PLK1 (Homo sapiens), P53350; AID 720504, 2013; Plk1 PBD binding of FITC phosphopeptide, fluorescence polarization; Potency, µM, for inactives: max response, negative = inhibition, hits mostly inhibitors; actives 2.8% (n = 360,000); also: series mostly up to about 57 µM; % is scaled to controls: 0 for no effect and ±100 for the full control effect; nearly all actives have a fitted effect of over 65% in size
HP1b binding inh = HTS for Inhibitors of HP1-beta Chromodomain Interactions with Methylated Histone Tails; Chromobox protein homolog 1 (Homo sapiens), P83916; AlphaScreen HP1-beta / biotin-H3K9me3 peptide binding; Potency, µM (top dose mostly 114 µM), for the others: at the top dose activity change, negative = inhibition, actives largely listed as inhibitors; actives 0.56% (n = 390,000); AID 540317, 2011; also: nearly all actives have a fitted effect of over 70% in size
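HP1-beta protein (50 nM final) preincubated 30 min at room temperature with biotinylated H3(1-18)K9me3 peptide (50 nM) in PBS pH 7.4, 0.01% Tween-20, then compound added for 30 min. AlphaScreen streptavidin donor/nickel chelate acceptor beads (10 ug/mL final), 30 min dark, luminescence read.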
G9a inh = qHTS Assay for Inhibitors of Histone Lysine Methyltransferase G9a; G9a H3K9 monomethylation, AlphaScreen, 2 h; actives 8.8% (n = 350,000); Potency, µM (titrated, usually from 102 µM), for the others: at the top dose activity, negative = inhibition, hits mostly inhibitors; also: % is scaled to controls: 0 for no effect and ±100 for the full control effect; nearly all actives have a fitted effect of over 75% in size
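Compounds were preincubated with 20 nM G9a for 15 min, after which biotinylated H3K9 peptide (500 nM) and SAM (20 uM) started a 2 h room-temperature reaction. Monomethylated product was quantified by antibody-based AlphaScreen chemiluminescence.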
VDR inhibitor = Inhibitors of the vitamin D receptor (VDR): qHTS; Vitamin D3 receptor (Homo sapiens), P11473; VDR-SRC2-3 peptide fluorescence polarization, 2 h; Potency, µM, without a hit: max response, negative = inhibition, actives largely listed as inhibitors; actives 0.93% (n = 400,000); also: % is scaled to controls: 0 for no effect and ±100 for the full control effect
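The screen uses fluorescence polarization to detect compounds that interfere with recruitment of the SRC2-3 coactivator peptide to VDR; plates are read after 2 h at room temperature.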
* hit, by the source's call; ? = inconclusive; nt = no result shown; ! = a repeat was not active; [ ] = dose if it differs, or a comment. Calls follow the shape of the dose curve; as a rule, active = well fitted curve in the direction sought with a large enough effect; inconclusive = small, poorly fitted or top-dose-only effect, or another doubt; inactive = no such curve, though single readings can be large; an effect the other way counts as inactive or inconclusive. Potency is read from the fitted curve at half-maximal effect.

SMILES	BAZ2B block	JMJD2A Tudor inh	PLK1 PBD inh	HP1b binding inh	G9a inh	VDR inhibitor
CCCOc1ccc(C(C)=O)cc1Cc1c(O)[nH]c(=S)[nH]c1=O	13%	-22%	30µM*	1%	nt	?
Oc1ccccc1/C=N/[n+]1ccccc1	-7%	-3%	1%	-12%	56µM*	11%
CCOC(=O)[C@]12Cc3cc4ccccc4cc3[C@H]1N(Cc1ccccc1)C(=O)c1cc(OC)ccc12	nt	nt	11µM*	nt	nt	nt
Cc1ccc2c(CN3CC=C(c4ccccc4)CC3)cc(=O)oc2c1C	-1%	-24%	-20%	13%	50µM*	-9%
O=C(Cc1ccc(S(=O)(=O)N2CCCC2)s1)N1CCN(c2ccc(F)cc2)CC1	nt	?	-7%	?	?	-14%
NC1CCCC[C@H]1N (some centres undefined)	nt	nt	nt	nt	nt	3%
O=C(CN1CCCCC1)c1ccccc1F	-12%	-6%	1%	53%	25µM*	9%
CC1=CC(=O)NP(=O)(Oc2ccc3ccccc3c2)N1 (centres undefined)	nt	45µM*	6.7µM*	14µM*	3.5µM*	-10%
Cc1ccc(N)c(C)c1	6%	-12%	1%	41%	-5%[0.501 µM]	-6%
CC(C)(C)CC(C)(C)c1ccc(O)cc1	nt	nt	nt	nt	nt	15%
NC(=O)C1=CN(C2OC(COP(=O)(O)OP(=O)(O)OC[C@H]3O[C@@H](n4cnc5c(N)ncnc54)[C@H](OP(=O)(O)O)[C@H]3O)C(O)C2O)C=CC1 (some centres undefined)	nt	nt	nt	nt	8%	nt
c1ccc2nc(N3CCNCC3)ccc2c1	0%	-12%	-15%	26%	11µM*!	3%
COc1ccc(OC)c(C2=NS(=O)(=O)N(C)C(C(=O)N3CCC4(CC3)OCCO4)=C2)c1	-22%	?	30µM*	0%	-1%	-23%
CC(C)n1c(=O)c(C=Nc2cccc([N+](=O)[O-])c2)c(O)n(CCc2ccccc2)c1=O	?	?	6%	-7%	10µM*	-27%
Cc1cc(-c2ccc(C)c(S(=O)(=O)N3CCOc4ccc(Cl)cc43)c2)on1	33%	-10%	nt	64%	24%[59 µM]	-5%
CCS(=O)(=O)C(C)(C)S(=O)(=O)CC	nt	nt	nt	nt	-38%[12.7 µM]	7%
Cc1ccc(CN2CC3CC(C2)c2cccc(=O)n2C3)cc1 (centres undefined)	-8%	-26%	-8%	16%	-34%[12.7 µM]	0%
O=C(CCC1CCCC1)c1c(O)c2ccccc2oc1=O	11%	-12%	-1%	46%	?	-10%
O=c1cccc2n1CC1CC2CN(Cc2c(Cl)cccc2Cl)C1 (centres undefined)	56µM*	-36%	1%	8%	35µM*	0%
CCCCCCNC(=O)N[C@H](Cc1ccc(O)cc1)C(=O)NCCC[C@H]1CN2C(=NC[C@H]2CCC)N1CC1CCC1	79µM*	nt	nt	nt	0%[12.7 µM]	nt
CC/C=C\C/C=C\C/C=C\C/C=C\C/C=C\CCCC(=O)NCC(=O)O	nt	nt	nt	nt	nt	-1%
COC(=O)[C@H](Cc1ccccc1)N(Cc1ccccc1)S(=O)(=O)N(Cc1ccccc1)[C@@H](Cc1ccccc1)C(=O)OC	nt	-6%	0%	48%	nt	17%
O=C(Cc1ccccc1)Oc1coc(CSc2ncccn2)cc1=O	nt	14µM*	-8%	18%	-7%	9%
Clc1ccc2c(c1)C(c1ccccc1Cl)=NCc1nnc(N3CCN(CCSc4ccccc4)CC3)n1-2	?	?	-15%	?	-1%[59 µM]	-21%
COc1cc2c3cc1Oc1c(OC)c(OC)cc4c1[C@H](Cc1ccc(cc1)Oc1cc(ccc1O)C[C@H]3N(C)CC2)N(C)CC4	nt	?	-6%	-12%	nt	12%
SMILES	BAZ2B block	JMJD2A Tudor inh	PLK1 PBD inh	HP1b binding inh	G9a inh	VDR inhibitor
CC1CN=C(Nc2ccc(N(C)C)cc2)S1 (centres undefined)	?	40µM*	-12%	-34%	35µM*	-23%
CCC(=NCCc1ccccc1)c1c(O)n(C)c(=O)n(C)c1=O	-1%	-14%	-1%	32%	13%	10%
Oc1ccc2c3c1OC1C(O)CC[C@]4(O)C(C2)N(CC2CCC2)CC[C@]314 (some centres undefined)	nt	nt	nt	nt	-49%[2.33 µM]	0%
CNCCc1ccc(OC)c(OC)c1	-7%	-1%	0%	35%	?	-1%
CCOP(=S)(OCC)O/N=C(\C#N)c1ccccc1Cl	nt	nt	nt	nt	nt	22µM*
CN1C2CCC1CC(OC(=O)c1ccc(Cl)cc1)C2 (centres undefined)	-24%	-7%[11.4 µM]	27µM*	11%	21%[59 µM]	-7%
Clc1ccc2c(c1)C(c1ccccc1Cl)=NCc1nnc(N3CCN(CCOc4ccccc4)CC3)n1-2	45µM*	-31%	-2%	-8%	?	-13%
COc1ccc(N2CCN(C(=O)c3cc(=O)[nH]c4ccccc34)CC2)cc1	?	-9%[11.4 µM]	27µM*	-16%	?	-6%
O=C(OCCCCN1C(=O)c2ccccc2C1=O)c1ccc(Br)o1	-2%	17%[57.1 µM]	-22%	24%	28%[59 µM]	-4%
C[C@]12CC[C@@H]3c4ccc(O)cc4C[C@@H](CCCCCCCCCS(=O)CCCC(F)(F)C(F)(F)F)[C@H]3[C@@H]1CC[C@@H]2O (some centres undefined)	nt	nt	nt	nt	?	-14%
CCCCCCNC(=O)N[C@@H](Cc1ccc(O)cc1)C(=O)NCCC[C@H]1CN2C(=NC[C@H]2C)N1CC1CCC1	1%	-17%	?	12%	?	-12%
O=C(CN1CCCCC1)c1cccc(Br)c1	-4%	-5%	-4%	45%	8.9µM*	-29%
COc1ccc(-n2c(/C=C\c3ccccc3F)nc3ccccc3c2=O)c(OC)c1	-14%	-28%	nt	-11%	11%[59 µM]	4%
O=C(COc1ccc(S(=O)(=O)N2CCCCC2)cc1)N1CCN(Cc2ccccc2)CC1	-2%	-12%	-7%	25%	45µM*	-14%
